From PubChem
WRN helicase inh: inhibitors of human WRN helicase. Q14191. WRN helicase unwinding, fluorescent forked duplex, kinetic. Potency, µM (doses to about 114 µM), most hits filed as inhibitors. 360,000 tested, 0.46% active. AID 651768; further: nearly all actives have a fitted effect of over 55% in size
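Primary qHTS, 1536-well format. 20 nM WRN + compound, 15 min RT; start with 100 nM forked fluorophore/quencher duplex, 2 mM ATP (final); kinetic read ex 525/em 598 nm.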
Pol eta inh: blocks human DNA polymerase eta activity; Q9Y253; recombinant Pol eta, fluorescent DNA replication assay; Potency, µM (series often up to 114 µM), most hits filed as inhibitors; 390,000 tested, 1.2% active
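Pol eta (10 nM) was preincubated with compounds for 15 min at room temperature, after which fluorescent replication substrate (50 nM final) was added to start the reaction. Fluorescence was read kinetically at 0 and 10 min.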
POLI inh: blocks human DNA polymerase iota activity. Potency, µM (series often up to 115 µM), usual class: inhibitors. 390,000 tested, 1% active. AID 588590. Pol iota fluorescent replication assay, 10 min. Q9UNA4
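Fluorescent replication assay read twice, at 0 min and 10 min after adding 50 nM (final) substrate. Enzyme (10 nM) and compounds were first incubated 15 min at room temperature; enzyme-free buffer wells were negative controls.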
Pol beta inh: blocks human DNA polymerase beta activity; Potency, µM (highest dose often 114 µM), hits mostly inhibitors; Pol beta primer extension/strand displacement, fluorescence kinetic; 340,000 tested, 1.3% active; AID 485314
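Preincubation: enzyme (10 nM) with compound, 15 min, RT. Reaction: substrate added to 50 nM final. Reads: 0 and 10 min. Analysis: normalized, Hill fit.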
FEN1 inhibitor: blocks human flap endonuclease 1 | Recombinant FEN1 flap cleavage, fluorescence, 15 min | Potency, µM (highest dose often 114 µM), hits mostly inhibitors | 390,000 tested, 0.35% active | AID 588795; further: nearly all actives have a fitted effect of over 65% in size
Target sequence (P39748 whole entry, looked up): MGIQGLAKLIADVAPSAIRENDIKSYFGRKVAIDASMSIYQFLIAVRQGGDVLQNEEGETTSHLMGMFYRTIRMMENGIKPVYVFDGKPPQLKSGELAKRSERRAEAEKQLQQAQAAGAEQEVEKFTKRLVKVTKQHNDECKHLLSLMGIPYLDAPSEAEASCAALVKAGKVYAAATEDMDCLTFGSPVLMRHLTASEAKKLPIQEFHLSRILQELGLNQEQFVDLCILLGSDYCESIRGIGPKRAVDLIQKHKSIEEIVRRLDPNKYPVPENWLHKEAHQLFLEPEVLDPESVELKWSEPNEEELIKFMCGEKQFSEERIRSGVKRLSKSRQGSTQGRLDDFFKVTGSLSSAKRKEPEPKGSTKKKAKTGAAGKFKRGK
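Compounds are tested as a concentration series against 10 nM FEN1; after a 15 min room-temperature preincubation, 50 nM substrate starts cleavage, with plate reads at 0 and 15 min. Normalized responses are fitted by a Hill equation.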
POLK inh: inhibitors of human DNA polymerase kappa | purified Pol kappa, fluorescent DNA synthesis assay, 10 min | Q9UBT6 | 400,000 tested, 0.53% active | Potency, µM (highest dose often 107 µM), most hits filed as inhibitors | AID 588579
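Activity was followed as the change in fluorescence between reads at 0 and 10 min after starting the reaction with 50 nM substrate. Beforehand, 10 nM polymerase had been preincubated with compound for 15 min at room temperature.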
Of the large screens only hits and unclear results are named; the others gave an inactive call. Hits are enriched below; roughly 2.4% of the tested compounds scored in any of these assays. The call rests on the fitted dose curve; in most records, active means well fitted curve in the direction sought with a large enough effect; inconclusive means small, poorly fitted or top-dose-only effect, or another doubt; inactive means no such curve, though single readings can be large; an effect the other way counts as inactive or inconclusive.

O=C(Cc1ccccc1)OCc1ccccc1	none (no result: Pol beta inh)
O=C(O)C(NC(=O)c1ccccc1)=C(Cl)Cl	POLI inh inconclusive (no result: Pol beta inh)
Cc1ccccc1-n1c(O)c(/C=C2/C(c3ccccc3)=Nc3ccccc32)c(=O)[nH]c1=O	WRN helicase inh inconclusive
CCn1c(N)c(C(=O)NC)sc1=S	WRN helicase inh 56µM, POLI inh inconclusive
Cc1ccc(Cl)cc1Nc1nn2c(=O)c3ccc(C(=O)NCc4cccs4)cc3nc2s1	Pol eta inh inconclusive, POLI inh inconclusive, Pol beta inh 8.9µM (no result: WRN helicase inh)
CC(=O)OC1C[C@@]2(C)C(c3ccoc3)C[C@H]3O[C@@]32[C@@]2(C)C(=O)C(O)=C3C(C)(C)C(=O)C=C[C@]3(C)C12 (stereo partly specified)	none (no result: WRN helicase inh, Pol eta inh, POLI inh, Pol beta inh, FEN1 inhibitor)
c1ccc(N2CC3(CCNCC3)C2)nc1	none (no result: WRN helicase inh, Pol eta inh, POLI inh, Pol beta inh, FEN1 inhibitor)
OC[C@H]1O[C@@H](n2cnc3cc(Cl)c(Cl)cc32)[C@H](O)[C@H]1O	none (no result: WRN helicase inh, Pol eta inh, POLI inh, Pol beta inh, FEN1 inhibitor)
COC(=O)C1=Nc2ccccc2/C1=C\c1c(O)n(-c2cc(OC)ccc2OC)c(=O)[nH]c1=O	WRN helicase inh 50µM, Pol eta inh inconclusive
CCCN1CCC[C@@H]2Cc3n[nH]cc3C[C@H]21	none (no result: WRN helicase inh, FEN1 inhibitor, POLK inh)
O=C(O)CCn1cc(C=C2C(=O)NC(=S)NC2=O)c(-c2cccc(Cl)c2)n1	WRN helicase inh 45µM, Pol eta inh inconclusive
S=c1[nH]nc(Cn2c(-c3ccccn3)nc3ccccc32)n1-c1ccc2c(c1)OCCO2	none
S=c1[nH]nc(-c2ccco2)n1Cc1ccccc1	Pol beta inh 32µM
COc1ccc(C(=O)Nc2ccc(-c3cc(C(F)(F)F)nn3-c3ccccc3)cc2)cc1OC	POLI inh inconclusive, Pol beta inh inconclusive (no result: WRN helicase inh)
ClC1=C(Cl)C(Cl)=C(Cl)C1=C/C=C/c1ccccc1	Pol eta inh inconclusive, POLI inh 45µM, Pol beta inh inconclusive, POLK inh inconclusive
COc1cc2c(cc1O)C[C@H]1c3c(cc(O)c(OC)c3-2)CCN1C	none (no result: Pol beta inh)
C/C=C(\C)C(=O)OC1C(C)=C2C(C1OC(=O)CCCCC)C(C)(OC(C)=O)CC(OC(=O)CCC)C1(O)C2OC(=O)C1(C)O (stereo unspecified)	Pol beta inh 25µM (no result: WRN helicase inh, Pol eta inh, POLI inh, FEN1 inhibitor, POLK inh)
COc1cc2c(cc1OC)[C@@H]1C(=O)c3ccc(OC)c(CC=C(C)C)c3OC1CO2 (stereo partly specified)	none (no result: WRN helicase inh, Pol eta inh, POLI inh, Pol beta inh, FEN1 inhibitor)
O=C1NC(=O)C(=Cc2coc3ccccc3c2=O)C(=O)N1	none
CN(C)[C@@H]1C(=O)C(C(N)=O)=C(O)[C@@]2(O)C(=O)C3=C(O)c4c(O)ccc(Cl)c4[C@@](C)(O)C3C[C@@H]12 (stereo partly specified)	POLI inh inconclusive, Pol beta inh inconclusive, FEN1 inhibitor 45µM, POLK inh 79µM
CC(C)=CCCC1(C)C=Cc2c(O)c3c(c(CC=C(C)C)c2O1)OC12C(CC4CC1C(C)(C)OC2(C/C=C(/C)C(=O)O)C4O)C3=O (stereo unspecified)	none (no result: WRN helicase inh, Pol eta inh, POLI inh, Pol beta inh, FEN1 inhibitor)
O=C(O)c1cccc2c1NC(c1cccc([N+](=O)[O-])c1)C1CC(Sc3ccccc3[N+](=O)[O-])C(Cl)C21 (stereo unspecified)	Pol eta inh 32µM, POLI inh inconclusive, Pol beta inh inconclusive, POLK inh inconclusive
O=c1[nH]sc2cc(F)ccc12	WRN helicase inh 32µM, Pol beta inh inconclusive, FEN1 inhibitor inconclusive
O=C(Nc1cc[c]([Sb](=[O])([OH])[OH])cc1)c1ccccc1	POLI inh inconclusive, FEN1 inhibitor 40µM, POLK inh 6.3µM (no result: WRN helicase inh, Pol eta inh, Pol beta inh)
CN(N=Cc1ccc([N+](=O)[O-])cc1)c1ccccn1	none (no result: POLI inh, Pol beta inh, FEN1 inhibitor, POLK inh)
NCC(O)c1cc(O)c(O)cc1F (stereo unspecified)	POLI inh 28µM, POLK inh inconclusive
CON(C)C(=O)Nc1ccc(Br)c(Cl)c1	none (no result: WRN helicase inh, Pol eta inh, POLI inh, Pol beta inh, FEN1 inhibitor)
O=C1NC(=O)C(=Cc2ccccc2Oc2ccc(F)cc2)C(=O)N1	WRN helicase inh 32µM
CCN(CC)C(=O)c1ccc2c(c1)C1C(Cl)C(Sc3ccccc3[N+](=O)[O-])CC1C(C(=O)O)N2 (stereo unspecified)	Pol eta inh 18µM, POLI inh inconclusive, Pol beta inh 50µM, FEN1 inhibitor inconclusive, POLK inh inconclusive
CN(C)[C@@H]1C(=O)C(C(N)=O)=C(O)[C@]2(O)C(=O)C3=C(O)c4c(O)cccc4[C@@](C)(O)[C@H]3[C@H](O)[C@@H]12	POLK inh 4.7µM (no result: WRN helicase inh, Pol eta inh, POLI inh, Pol beta inh, FEN1 inhibitor)
O=C1C(=O)C(Cl)=C(Cl)C(Cl)=C1Cl	WRN helicase inh 40µM (no result: Pol eta inh, POLI inh, Pol beta inh, FEN1 inhibitor, POLK inh)
O=C1NC(=O)C(=C/C=C/c2coc3ccc(Br)cc3c2=O)C(=O)N1	Pol beta inh 1.6µM (no result: WRN helicase inh, Pol eta inh, POLI inh, FEN1 inhibitor, POLK inh)
